Screens: PubChem BioAssay, National Center for Advancing Translational Sciences (NCATS)
Pf growth 48h – P. falciparum growth inhibition at 48 hours (one generation); hit rate 5.9% among 310,000; P. falciparum luciferase growth in erythrocytes, 48 h; Potency, µM (series often up to 28.7 µM), for inactives: at the top dose activity change, negative = inhibition, hits mostly inhibitors; AID 504832; also: potency is read from the fitted curve at half-maximal effect; % is scaled to controls: 0 for no effect and ±100 for the full control effect
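Growth was read as firefly luciferase luminescence after a 48 h, 37 C, 5% CO2 exposure of compounds to reporter-bearing P. falciparum cultures (0.1% parasitemia, 2% hematocrit final) in Albumax-supplemented RPMI 1640.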
Cycloheximide cs – affects cycloheximide protein synthesis inhibition readout, counter-screen | cell reporter, cycloheximide protein synthesis inhibition counterscreen | max response, % | hit rate 12% among 300,000 | AID 2314; in the data active = max response mostly above about 13%, no sharp cut-off; inactive = mostly below about 14%; also: read at 38.3 µM for the half of the compounds with a filed dose; 0% is about no effect
Pf growth 96h – P. falciparum growth inhibition at 96 hours; P. falciparum luciferase reporter growth, 96 h; Potency, µM (highest dose often 28.7 µM), without a hit: top-dose activity change, negative = inhibition, usual class: inhibitors; hit rate 6.9% among 320,000; AID 504834; also: potency is read from the fitted curve at half-maximal effect; % is scaled to controls: 0 for no effect and ±100 for the full control effect
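Two-generation exposure (96 h) targets delayed-death phenotype. Reporter parasites carrying integrated firefly luciferase, in red cells at 2% hematocrit and 0.05% parasitemia final, kept at 37 C, 5% CO2; luminescence loss indicates inhibition.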
Shiga toxin inh – Shiga toxin inhibition; hit rate 9.2% among 290,000; AID 2315; Vero cells, Shiga toxin protein synthesis inhibition reporter; inhibition, % at 38.7 µM; in the data active = inhibition mostly above about 28%, no sharp cut-off; inactive = mostly below about 43%; also: 0% is about no effect
NS1 function inh – blocks influenza NS1 protein function; Potency, µM (series often up to 46.1 µM), for inactives: at the top dose activity, positive = more growth; hit rate 0.4% among 270,000; AID 2326; calls by dose curve; also: potency is read from the fitted curve at half-maximal effect; actives are rising curves; nearly all actives have a fitted effect of over 50% in size
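OD600 was taken as the measure of yeast growth restored by compound in an NS1-expressing S. cerevisiae strain. Cells had been washed out of glucose medium and diluted 1:100 into galactose -URA medium, pH 6.0.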
Numbers without * were called inactive; i = inactive; ? = inconclusive; · = no result given. Most compounds without a hit are left out; they make up all but 21% or so of the library. Unless noted, calls follow the shape of the dose curve; as a rule, active = well fitted inhibition curve with a large enough effect; inconclusive = small, poorly fitted or top-dose-only effect, or another doubt; inactive = no such curve, though single readings can be large or run the other way.

SMILES	Pf growth 48h	Cycloheximide cs	Pf growth 96h	Shiga toxin inh	NS1 function inh
CCC(=O)Nc1ccc2c(c1)ncn2-c1ccccc1	54%	33*	16%	85*	-3%
CN1c2ccccc2C(C)(C)[C@]12C=Cc1cc(O)ccc1O2	?	38*	·	58	5%
COc1ccc(NC(=O)CN2CCN(CC(=O)Nc3ccccc3OC)CC2)c(OC)c1	-5%	-2	32%	-9	-4%
O=c1cccc2n1CC1CC2CN(Cc2cccc(Cl)c2Cl)C1 (configuration not stated)	4.7µM*	-6	·	8	-86%
Cc1nc2cc(N3CCCCC3)c(NC(=O)c3cccnc3)cc2c(=O)n1Cc1ccccc1	2.9µM*	-4	·	-21	-2%
O=C1OCc2cc(-n3cccc3)ccc21	17%	17*	?	28	·
O=C(Nc1cc(Cl)cc(Cl)c1)c1cccc(OC(F)F)c1	·	15*	?	17	-146%
Cc1oc(C(C)(C)C)cc1C(=O)Nc1cccc(/C=C/C(=O)O)c1	2%	3	3%	54	-1%
O=C(CCCn1c(=S)[nH]c2cc3c(cc2c1=O)OCO3)NCc1cccc(Cl)c1	-29%	-2	9.3µM*	1	0%
Cc1cc(C)cc(NC(=O)c2cc3c(=O)n4ccccc4nc3s2)c1	7%	-4	-11%	22	-6%
Cc1ccc(NC(=O)[C@@H]2CCCN2S(=O)(=O)c2ccccc2F)cc1	-12%	-3	2%	-3	-4%
C/C(=N\Nc1nc(-c2cc(C)ccc2C)cs1)c1cc2c(ccc3ccccc32)oc1=O	-6%	1	-23%	-7	29%
O=C(O)c1cc(N/N=C/C=C/c2ccccc2)ccc1Cl	i	40*	i	172*	15%
Cc1ccc(-c2nc3ccccc3c(=O)n2-c2cc(C)ccn2)cc1	-7%	30*	7%	48	6%
COc1ccc(/C=C/c2c([N+](=O)[O-])c(=O)n(C)c(=O)n2C)cc1	?	1	13µM*	-10	·
Cc1nc(Nc2cccc(Cl)c2)c2oc3ccccc3c2n1	-58%	20*	?	31*	-42%
COc1cc(OC)c(OC)cc1/C=N/Nc1nc2ccccc2[nH]1	1µM*	-2	1.9µM*	-2	-4%
CNC(=S)N1N=C(c2ccc(OC)cc2)CC1c1ccc(N(C)C)cc1 (configuration not stated)	-28%	14	0%	42	-11%
CCOC(=O)Cc1csc(NC(=O)c2cccs2)n1	30%	24*	·	30	-50%
Cc1ccc(N2CCN(c3ccc(C)cc3)C2c2cccnc2)cc1	·	19*	1.3µM*	38	-6%
CCOC(=O)c1c(-c2ccccc2)csc1NC(=O)C(C)NCc1ccco1 (configuration not stated)	?	0	13µM*	-17	13%
CCN(CC)S(=O)(=O)c1ccc(NCc2ccccn2)nc1	23%	-1	33%	-4	2%
O=C(N/N=C/c1cccc([N+](=O)[O-])c1)C1CC1c1ccccc1 (configuration not stated)	0%	-1	12µM*	-8	-2%
CCCCOC(=O)c1ccc(NC(=S)NC(=O)c2c(Cl)cnn2CC)cc1	53%	6	102%	35	2%
Cc1ccc(COc2ccc3c(c2)OCO3)cc1	198%	31*	156%	97*	-10%
SMILES	Pf growth 48h	Cycloheximide cs	Pf growth 96h	Shiga toxin inh	NS1 function inh
Cc1ccc(NC2Sc3ccccc3NC2=O)cc1 (configuration not stated)	211%	22*	486%	41*	·
O=S(=O)(NC1CCCCC1Oc1ccccc1)c1ccccc1 (configuration not stated)	-4%	-3	84%	-4	-20%
Cc1ccccc1-c1nn2c(-c3ccccc3)nnc2s1	?	-4	9.3µM*	-16	-9%
CCCCCCSc1cccc(-c2nc3ccc(C)cn3c2NC2CCCCC2)c1	9.3µM*	·	5.2µM*	·	·
O=C(COC(=O)C1CCN(c2ccc(C(F)(F)F)cn2)CC1)c1ccccc1	14%	·	7%	·	·
O=C(NNC(=O)c1ccccc1F)c1ccc(NS(=O)(=O)c2ccc(F)cc2)cc1	-10%	·	31%	·	·
NC(=O)c1nsc(C(=O)N(c2ccccc2)C(C(=O)NCc2ccc(F)cc2)c2ccc(O)cc2)c1N (configuration not stated)	?	6	-6%	20	5%
CCOC(=O)C(=O)N/N=C/c1cccc(Br)c1	12%	1	16%	14	2%
CC(Sc1ccccn1)C(=O)Nc1ccc2c(c1)OCO2 (configuration not stated)	29%	·	-1%	·	·
